This is part of a sample that, as a whole, favours compounds with a hit. Of some 83,000 tested, about 20% had one in any assay.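 Growth was measured after 48 h exposure to one concentration of compound in 96-well plates. Values under 10 count as active.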 A number with no mark means an inactive call. Activity calls are given as the source filed them.
Experiments:
Experiment in all cases: NCI-60 one-dose screen, 48 h (100 = growth as untreated, 0 = no growth, -100 = all killed)
Details in all cases: 10 µM unless noted
[1] = tested on: NCI-H23 lung
[2] = tested on: NCI-H226 lung
[3] = tested on: NCI-H322M lung
[4] = tested on: HOP-62 NSCLC
[5] = tested on: NCI-H460 lung
[6] = tested on: HOP-92 NSCLC
[7] = tested on: NCI-H522 lung
[8] = tested on: A549/ATCC NSCLC
[9] = tested on: 786-0 renal
[10] = tested on: COLO 205 colon
[11] = tested on: DU-145 prostate
[12] = tested on: K-562 leukemia
[13] = tested on: MALME-3M melanoma
[14] = tested on: MDA-MB-231 breast
[15] = tested on: RXF 393 renal
[16] = tested on: SF-268 CNS
[17] = tested on: SF-295 CNS
[18] = tested on: SF-539 CNS
[19] = tested on: UACC-257 melanoma
[20] = tested on: M14 melanoma

Row | Structure (SMILES) | growth [1] | growth [2] | growth [3] | growth [4] | growth [5] | growth [6] | growth [7] | growth [8] | growth [9] | growth [10] | growth [11] | growth [12] | growth [13] | growth [14] | growth [15] | growth [16] | growth [17] | growth [18] | growth [19] | growth [20]
1 | Cc1c(/C=C/[N+](=O)[O-])ccc2c1[nH]c1ccccc12 | 93.3% | 54.3% | 134% | 106% | 95.4% | 90.6% | 94.8% | 87.8% | 73.2% | 82.2% | 99.3% | 91.6% | 135% | 106% | 62.6% | 108% | 103% | 94.2% | 90% | 
2 | CCCOc1cc2ccccc2cc1C(=O)Nc1nc(NC)c2c(ccc3nccc32)[nH]1 | -64.8% (active) | -59.3% (active) | -65.9% (active) | -73.1% (active) | -78.3% (active) | -61.2% (active) | -74.5% (active) | -74.8% (active) | -72.9% (active) | -76.2% (active) | -82.8% (active) | -54.3% (active) | -80.7% (active) | -71.3% (active) | -71.7% (active) | -78% (active) | -66.6% (active) | -76.9% (active) | -75.4% (active) | -75.7% (active)
3 | CCOc1cc2ncc(C#N)c(Nc3ccc(OCc4cccc(F)c4)c(Cl)c3)c2cc1NC(=O)CC1CCSS1 (stereo unspecified) | 47.4% | 56.1% | 6.49% (active) | 14.9% | -56.6% (active) | 66.7% | 58.2% | -69.7% (active) | 88.5% | 32.2% | -24.9% (active) | 10.5% | 56.5% | 14.5% | 50.2% | -22.3% (active) | 91.3% | 49.9% | 64.8% | 
4 | Cc1ccc(NC(=O)C2CCC(CN3CCN(C)CC3)CC2)cc1Nc1nccc(-c2cccnc2)n1 (stereo unspecified) | 96.1% | 99.8% | 95.9% | 105% | 101% | 85.5% | 129% | 114% | 98.7% | 94.4% | 100% | 58.3% | 104% | 101% | 96% | 100% | 101% | 63.4% | 115% | 
5 | c1ccc(-c2cc3n4c(-c5ccccc5)nn(-c5ccccc5)c4cnc-3n2)cc1 | 58.1% | 73.4% | 23.6% | 102% | 54.9% | 51.2% | 9.2% (active) | 31.3% | 75.5% | 75.1% | 38.6% | 104% | 60.1% | 36.2% | -16.1% (active) | 46.1% | 30.7% | 48% | 22.1% | 
6 | COc1ccc(-n2nc(C)c3c(Nc4ccc(NC(=O)Nc5ccc(Cl)c(C(F)(F)F)c5)cc4)ncnc32)cc1 | -7.74% (active) | 10.7% | 9.35% (active) | -15.3% (active) | 0.651% (active) | -18.9% (active) | -18.4% (active) | 6.97% (active) | -25.5% (active) | -23.6% (active) | 23.8% | 5.84% (active) | -27.5% (active) | -25% (active) | -35.7% (active) | 17.7% | -39.7% (active) | -5.4% (active) | -16.6% (active) | -26.9% (active)
7 | O=C(CN1C(=O)/C(=C/c2ccc(Cl)cc2)SC1=S)NCCCN1CCOCC1 | 97% | 95.2% | 104% | 111% | 101% | 85.7% | 96.9% | 104% | 111% | 116% | 102% | 94.2% | 90.7% | 99.3% | 105% | 93.6% | 93.2% | 92.8% | 101% | 113%
8 | COc1cccc(-c2nn(C(C)(C)C)cc2-c2ccnc(NCCCNS(=O)(=O)c3cccc4ccccc34)c2)c1 | 109% | 109% | 111% | 103% | 104% | 104% | 95.6% | 104% | 103% | 115% | 107% | 104% | 114% | 106% | 109% | 108% | 101% | 113% | 110% | 101%
